Tg IFNy HTS – blocks Toxoplasma gondii growth in the presence of IFN-gamma; Toxoplasma gondii growth in IFN-gamma-treated host cells; active compounds read low; activity change, negative = inhibition, % (test concentration not listed); 69,000 tested, 3.8% active; AID 1259416; in the data active = activity change below about -70%, passing the limit was not always enough;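 note: host cells are HeLa cells infected with Toxoplasma gondii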
Each line names hits and unclear results; the compound was inactive in the other large screens. The entries come from a sample that favours hits as a whole.

Cc1oc(-c2ccc(NC(=O)c3cc(F)cc(F)c3)cc2)nc1Cn1cccn1	none
CCCCNC(=O)N1CCC2(C1)CN(c1cccnc1)C(=O)CN2C (stereo not given)	none
CCc1cc(=O)oc2cc3occ(-c4ccc(OC)c(F)c4)c3cc12	Tg IFNy HTS -78
COc1ccc(-c2sncc2-c2ccccc2)cc1	Tg IFNy HTS -109
O=c1[nH]nc(Cc2c[nH]c3ccccc23)n1C1CCCC1	none
Cc1noc(C)c1S(=O)(=O)N1CCN(C(=O)C2COc3ccccc3O2)CC1 (stereo not given)	none
O=C1C[C@@H](c2ccccc2)Oc2cc(O)cc(O)c21	none
Cc1cccc(-c2nc(Cn3nnc(C(=O)NCc4ccc(Br)cc4)c3C)c(C)o2)c1	none
Cc1nc2ccc(NC(=S)N3CCC(c4ccccc4)C3)cc2nc1C (stereo not given)	none
Cc1oc(-c2ccc(NC(=O)c3ccc4c(c3)OCO4)cc2)nc1Cn1cccn1	Tg IFNy HTS -91
Cc1nc(Cn2c3c(ccc2=O)CC(N)CC3)cs1 (stereo not given)	none
O=c1[nH]n(CCO)c(=O)c2cccnc12	none
CCOc1ccccc1NC(=O)CSc1ccc(Cl)cc1	none
CN(C)CCOC(=O)C1CC2=C(CCCC2(C)C)CC1C(=O)O (stereo not given)	none
COCCN(Cc1nc2ccccc2[nH]1)Cc1ccccc1F	none
CC(C)N1CCc2ncn(C(C)C)c2C1C(=O)NCCc1cccc(F)c1 (stereo not given)	none
CC(=O)N1C2CCN(S(C)(=O)=O)CC2C[C@H]1Cn1cncn1 (stereo not given in full)	none
Cc1ccc(CN2CCO[C@@]3(CCC[C@H]3COc3cccnc3)C2)o1	none
COc1c(O)cc2oc3cc(O)c(CC=C(C)C)c(O)c3c(=O)c2c1CC=C(C)C	Tg IFNy HTS -71
COc1ccc(Cl)cc1NC(=O)Nc1ccc(-c2nc(-c3ccccc3)co2)cc1	none
Cc1oc2cc(O)cc(O)c2c(=O)c1-c1ccccc1	none
COc1ccc(Cl)cc1NC(=O)COc1nc(C)nc2ccccc12	none
CC(C)Oc1ccc(C(=O)NCCc2csc(-c3cccc(F)c3)n2)cc1	none
Cc1noc(C)c1CN1CCC2(CCC(=O)N2CCN(C)C)CC1	Tg IFNy HTS -82.3
Oc1c(Cl)cc(Cl)c2cccnc12	Tg IFNy HTS -82.9
O=C(c1cc2cccnc2n(Cc2ccc(F)cc2)c1=O)N1CCCC1	none
O=C(c1cc2cccnc2n(Cc2ccc(F)cc2)c1=O)N1CCCCC1	none
CCC(CC)n1c(=O)n(Cc2ccncc2)c2cc(C(=O)O)cnc21	none
COc1ccc(CNC2=NCCNC23CCN(S(=O)(=O)c2ccc(Cl)s2)CC3)cc1	none
O=C(c1cc2cccnc2n(Cc2ccc(F)cc2)c1=O)N1CCN(Cc2ccccc2)CC1	none
C=CC(=O)Nc1cccc(OC)c1	none
CCC1=NC2(CCC(C(=O)Nc3ccc(C)nc3)CC2)C(=O)N1CCOC (stereo not given)	none
COc1ccc(CN(C(=O)c2cc(C(C)C)c3nncn3n2)C2CCN(C)CC2)cc1	none
CN(Cc1cnn(-c2ccc(F)cc2)c1)Cc1cccc2nccnc12	none
O=C(CNC1CCS(=O)(=O)C1)NC(Cc1cccs1)c1nccs1 (stereo not given)	none
COc1ccc(COc2ccc(Cc3cnc(N)nc3N)cc2OC)cc1	Tg IFNy HTS -77.3
Cc1nnsc1C(=O)N(Cc1ccccc1)C(C)C	none
COc1ccc(C(=O)N(c2ccc(Cl)cc2)C2(C(=O)NCc3ccccc3)CCN(C(C)=O)CC2)cc1	none
Cc1cccc(C(=O)CC(c2ccccc2)C2C(=O)c3ccccc3C2=O)c1 (stereo not given)	none
CCc1nccc(-c2c(-c3ccccc3)ncn2CCN2CCOCC2)n1	Tg IFNy HTS -80
Cc1oc(-c2ccc(NC(=O)c3ccsc3)cc2)nc1Cn1cccn1	none
N#C/C(=C/c1ccc(O)c(O)c1)C(=O)NCc1ccccc1	none
CC(C)n1nc2c(cc1=O)CN(C(=O)c1ccc3c(c1)OCO3)CC2	Tg IFNy HTS -80
CCCNC(=O)c1ccc(-c2nc(CN3CCN(c4ccccc4)CC3)c(C)o2)cc1	none
Cc1nc(-c2cn(CCN)nn2)n(-c2cc(Cl)ccc2Cl)n1	none
COc1ccc(C(=O)c2ccc(C)cc2)c(O)c1	none
COc1ccc(-c2cc3c(n(C)c2=O)CCN(C(=O)c2cn4c(C)cccc4n2)C3)c2ccc(C)nc12	none
CN(C)CC1COc2ccccc2CN1C(=O)CNC1C=CS(=O)(=O)C1 (stereo not given)	none
Cc1ccc(Cn2c(-c3ccc(F)cc3)c(-c3ccc(F)cc3)nnc2=O)cc1	Tg IFNy HTS -83
C=CCN(Cc1ccccc1Cl)C(=O)c1ccc(C#CC(C)(C)O)cc1	none
O=C(O)c1ccc(-c2ccc(O)c(F)c2)cc1	none
COc1ccc(COc2cc3oc(=O)c4cc(C(C)O)ccc4c3cc2OC)cc1 (stereo not given)	none
CCCCc1n[nH]c(=O)n1Cc1cccc(C)c1	none
CCOc1ccccc1NC(=O)Cn1c(=O)cc(C(=O)NC)c2ccccc21	none
CC1CCN(S(=O)(=O)c2ccc3c(c2)CCC(=O)N3CC(=O)Nc2ccc3c(c2)OCO3)CC1	none
Cc1oc(-c2ccc(NC(=O)c3cccc(Cl)c3)cc2)nc1Cn1cccn1	none
COc1cc(NC(=O)c2cc3ccccc3o2)ccc1NC(=O)c1cccs1	Tg IFNy HTS -111
COc1ccc(-c2ccccc2[C@@H]2[C@@H](C#N)N(C(=O)NC3CCCCC3)[C@H]2CO)cc1	none
CCCCc1c(C)[nH]c2ccccc2c1=O	Tg IFNy HTS -99
Cc1oc(-c2ccc(NC(=O)c3cccc(C#N)c3)cc2)nc1Cn1cccn1	none
CCOc1cc([C@@H](CS(C)(=O)=O)N2C(=O)c3cccc(NC(C)=O)c3C2=O)ccc1OC	none
COc1ncccc1C(=O)N1CC[C@@H]2O[C@@H](c3nc(C)no3)C[C@H]2C1	none
COc1nccnc1N1CCC(O)(c2ccc(C)cn2)CC1	none
C#CC1(O)CCC2C3CCC4=Cc5oncc5CC4(C)C3CCC21C (stereo not given)	Tg IFNy HTS -86
CCCCOc1ccc(C(=O)NCCc2sc(-c3cccc(F)c3)nc2C)cc1	Tg IFNy HTS -94
COc1ccc(OC)c(NC(=O)c2nnn(Cc3nc(-c4ccccc4)oc3C)c2C)c1	none
COc1ccc(C(=O)N2CCOC(CCCc3ccccc3)C2)c(O)c1 (stereo not given)	none
Cc1ccc(N(Cc2nc(-c3ccc(OC(C)C)cc3)oc2C)S(=O)(=O)c2cccs2)cc1	none
O=C(CN1C(=O)CCc2cc(S(=O)(=O)N3CCCCC3)ccc21)NCCc1ccccc1	none
Cc1cccc(S(=O)(=O)N2CCn3nnc(COc4cccnc4)c3C2)c1	none
CC(C)N(C)Cc1cnc2n1CCN(C(=O)CC1CC1)CC2	none
CS(=O)(=O)N1C[C@@H]2COC[C@@]2(COc2ncccc2F)C1	none
O=C(Nc1ccc2c(c1)OCCO2)c1ccc2nsnc2c1	none
CC(C)CN1C(=O)CCc2cc(NS(=O)(=O)c3ccccc3)ccc21	none
CC(C)(N)C(=O)N1CCCC(c2cc(Nc3cccc(F)c3)nc(-c3cccnc3)n2)C1 (stereo not given)	Tg IFNy HTS -82.1
O=S(=O)(c1ccccc1)c1cnc2c(N3CCNCC3)cccc2c1	none
CCCC(=O)Nc1cccc(C(=O)NCC2CC(CC)=NO2)c1 (stereo not given)	none
Cc1cccc(CN2CCC3C2CC(=O)N3CCN2CCOCC2)c1 (stereo not given)	none

Screening results (PubChem)
